Results: PubChem BioAssay (NCATS)
Results filed as inconclusive are left out. The source made the active and inactive calls. Calls follow the shape of the dose curve; as a rule, active = well fitted cell-killing curve with a large enough effect; inconclusive = small, poorly fitted or top-dose-only effect; inactive = no such curve, though single readings can be large or run the other way.

Assay: qHTS of pediatric cancer cell lines to identify multiple opportunities for drug repurposing: Primary screen for A673 cells (AID 1347092); also: nearly all actives have a fitted effect of over 45% in size
Settings: A673 Ewing sarcoma viability, CellTiter-Glo ATP luminescence, 48 h; series mostly up to 46 µM; activity change, negative = cytotoxic: at the top concentration
Source text: Drug repurposing or repositioning has been offered as a strategy for drug development in oncology programs. This approach has special potential for childhood cancers and other rare or orphan diseases, where the expected return on new drug development has been a disincentive to pharmaceuticals. […] In this project we exploit the poly-pharmacology of drugs to discover new indications via phenotypic screening of a panel of 19 well-characterized cell lines derived from solid tumors seen in children and adolescents. The goal is to identify approved drugs with previously unrecognized anticancer properties that has the potential to reveal new mechanisms and biological processes involved in carcinogenesis or drug resistance. We employed a titration-based paradigm (quantitative high-throughput screening or qHTS), where all compounds were tested at multiple concentrations for their effect on cell viability. Concentration-response curves (CRCs) were derived directly from the primary screen, and both potency and efficacy values were used to identify compounds with robust bioactivity profiles. We screened the NIH Chemical Genomics Center (NCGC) Pharmaceutical Collection (NPC) and Mechanism Interrogation Plate (MIPE) small molecule collections of approved and investigational compounds against these cell lines; and measured metabolically active cells after 48 hours of compound treatment as a proxy for cell viability. […] Assay Submitter: Nathalia J. Martinez, National Center for Advancing Translational Sciences, National Institutes of Health, Rockville, MD, USA; email: natalia.martinez@nih.gov. Shen, M et al. Quantitative high-throughput phenotypic screening of pediatric cancer cell lines identifies multiple opportunities for drug repurposing. Oncotarget 2017 Dec 19;9(4):4758-4772. PMID 29435139.
The cells were obtained from University of North Carolina (UNC), Pediatric Preclinical Testing Program (PPT), and Coriell Institute (CI). qHTS cell viability assay: Cells were assayed in growth media at a density of 500-1,000 cells/well. Five microliters of cells were dispensed into 1,536-well, white, solid-bottom, TC-treated plates (Greiner Bio One) using a multidrop dispenser and incubated at 37 degrees C, 5% CO2, under a humidified atmosphere for 5 hours. Twenty-three nanoliters of compounds and controls (neutral control DMSO or positive control bortezomib at final concentration of 2.3 uM) were subsequently transferred by Kalypsys pintool. For primary screens, the MIPE collection was tested at 11-point dilutions (final concentrations range from 0.78 nM to 46 µM) and the NPC collection at 8-point dilutions (final concentrations range from 0.59 nM to 46 µM). Compounds tested in follow-up screens were assayed at 11-point dilutions. Cells were incubated for 48 hours, followed by addition of 3 uL of CellTiter-Glo (Promega). After a 15min incubation at room temperature, samples were analyzed for luminescence intensity using a ViewLux High-throughput CCD imager equipped with clear filters.
% is scaled to controls: 0 for no effect and ±100 for the full control effect; potency is read from the fitted curve at half-maximal effect.

SMILES	Potency	activity change, negative = cytotoxic
CC(C(=O)O)c1ccc(-c2ccccc2)c(F)c1 (stereo not given)	14.8 µM (active)	
CO[C@H]1C(=O)[C@]2(C)[C@@H](OC)C[C@H]3OC[C@@]3(OC(C)=O)[C@H]2[C@H](OC(=O)c2ccccc2)[C@]2(O)C[C@H](OC(=O)[C@H](O)[C@@H](NC(=O)OC(C)(C)C)c3ccccc3)C(C)=C1C2(C)C	0.001 µM (active)	
O=C1NCC2(CCN(CCc3ccccc3)CC2)O1		-3.11% (inactive)
CN1CCN(CCOc2cc(OC3CCOCC3)c3c(Nc4c(Cl)ccc5c4OCO5)ncnc3c2)CC1	11.8 µM (active)	
CCCCCN(C)CCC(O)(P(=O)(O)O)P(=O)(O)O		1.76% (inactive)
CC1(C)CCC[C@@]2(C)[C@@H]1CC[C@@]1(C)OC(=O)C[C@H]21		-4.26% (inactive)
CC=CC(=O)N(CC)c1ccccc1C		-12.7% (inactive)
CCn1cc(C(=O)O)c(=O)c2ccc(C)nc21	inactive	
O=C(Nc1c(Cl)cncc1Cl)c1ccc(OC(F)F)c(OCC2CC2)c1		-16.6% (inactive)
CCN1CCC[C@H]1CNC(=O)c1cc(S(N)(=O)=O)ccc1OC		2.73% (inactive)
Cc1[nH]c(C=C2C(=O)Nc3ccc(S(=O)(=O)Cc4c(Cl)cccc4Cl)cc32)c(C)c1C(=O)N1CCC[C@H]1CN1CCCC1	23.5 µM (active)	
Cc1cc(OCCCc2c(C(=O)O)n(Cc3cccnc3)c3c(-c4c(COc5ccc(N6CCN([S+](C)(=O)[O-])CC6)cc5)nn(C)c4C)cccc23)cc(C)c1Cl	23.5 µM (active)	
C[C@H](NC(=O)C(=O)Nc1ccccc1C(C)(C)C)C(=O)N[C@@H](CC(=O)O)C(=O)COc1c(F)c(F)cc(F)c1F	23.5 µM (active)	
Cc1nnc(C(C)C)n1C1C[C@H]2CC[C@@H](C1)N2CC[C@H](NC(=O)C1CCC(F)(F)CC1)c1ccccc1 (stereo not given in full)	14.8 µM (active)	
CC(C)OC(=O)CCCC=CC[C@@H]1[C@H](C=C[C@@H](O)COc2cccc(C(F)(F)F)c2)[C@H](O)C[C@@H]1O		-27.4% (inactive)
O=C(O)Cc1cccc2ccccc12	inactive	
O=C(O)C=Cc1ccc(O)c(O)c1	11.8 µM (active)	
O=C(CCN1CCN(C(=O)OCc2cc(Cl)cc(Cl)c2)CC1)c1ccc2[nH]c(=O)oc2c1		-25.9% (inactive)
N#Cc1ccc(NC(=O)Nc2ccccc2Br)c2n[nH]nc12	23.5 µM (active)	
CCN(CC)CCOC(=O)c1ccc(N)cc1		0.487% (inactive)

SMILES	Potency	activity change, negative = cytotoxic
Cc1ccc(F)c(NC(=O)Nc2ccc(-c3cccc4[nH]nc(N)c34)cc2)c1	14.8 µM (active)	
O=C(NC1CCOCC1)c1ccc(-c2cc(-c3cn[nH]c3-c3ccccn3)ccn2)cc1		2.58% (inactive)
CCCCCNC(=O)N1CCC(CN(Cc2ccc(Cl)cc2)Cc2ccc([N+](=O)[O-])s2)C1 (stereo not given)	23.5 µM (active)	
CO[C@H]1C[C@@H]2CC[C@@H](C)[C@@](O)(O2)C(=O)C(=O)N2CCCC[C@@H]2C(=O)O[C@H]([C@@H](C)C[C@@H]2CC[C@H](O)[C@H](OC)C2)CC(=O)[C@H](C)C=C(C)[C@@H](O)[C@@H](OC)C(=O)[C@H](C)C[C@H](C)C=CC=CC=C1C		-36.1% (inactive)
CC(=O)Oc1cc2c(s1)CCN(C(C(=O)C1CC1)c1ccccc1F)C2 (stereo not given)	1.48 µM (active)	
CC1(C)CCC(CN2CCN(c3ccc(C(=O)NS(=O)(=O)c4ccc(NCC5CCOCC5)c([N+](=O)[O-])c4)c(Oc4cnc5[nH]ccc5c4)c3)CC2)=C(c2ccc(Cl)cc2)C1	18.7 µM (active)	
C=C1C(=O)[C@@]23C(CC[C@@H]1[C@H]2O)[C@@]12CO[C@]3(O)[C@@H](O)[C@@H]1C(C)(C)CC[C@@H]2O (stereo not given in full)	3.72 µM (active)	
O=c1c(O)c(-c2ccc(O)cc2)oc2cc(O)cc(O)c12	14.8 µM (active)	
O=C(O)c1ccc(-c2cc3cccnc3c(-c3ccc4nonc4c3)n2)cc1	18.7 µM (active)	
CC(=O)CCCCn1c(=O)c2c(ncn2C)n(C)c1=O		-4% (inactive)
NCCS		41.4% (inactive)
O=c1cc(N2CCOCC2)oc2c(-c3cccc4c3sc3ccccc34)cccc12	14.8 µM (active)	
CC[C@]1(O)C[C@@H]2CN(CCc3c([nH]c4ccccc34)[C@@](C(=O)OC)(c3cc4c(cc3OC)N(C=O)[C@@H]3C45CCN4CC=C[C@](CC)([C@H]45)[C@@H](OC(C)=O)[C@]3(O)C(=O)OC)C2)C1 (stereo not given in full)	11.8 µM (active)	
CC1(C)S[C@H]2[C@H](NC(=O)[C@@H](N)c3ccc(O)cc3)C(=O)N2[C@@H]1C(=O)O	0.935 µM (active)	
NC1CCC(Nc2nc(Nc3ccc(C(=O)N4CCCCC4)cc3)c3ncn(-c4cccc(F)c4)c3n2)CC1 (stereo not given)		-5.02% (inactive)
CNC(=O)c1ccc2cc(C3(O)CCn4cncc43)ccc2c1 (stereo not given)		1.54% (inactive)
CN(C)CCC=C1c2ccccc2COc2ccc(CC(=O)O)cc21	18.7 µM (active)	
CO[C@H]1C=CC=C(C)C(=O)NC2=CC(=O)C(NCCN(C)C)=C(C[C@@H](C)C[C@H](OC)[C@@H](O)[C@@H](C)C=C(C)[C@@H]1OC(N)=O)C2=O	0.0743 µM (active)	
COc1ccc(-c2cc(=O)c3c(O)cc(O)cc3o2)cc1O	4.69 µM (active)	
C[N+](C)(C)CCCCCC[N+](C)(C)C		4.66% (inactive)
